Experimental data as given in PubChem BioAssay.
Activity calls are given as the source filed them.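 The calls were made as follows, unless noted: active = NADPH fluorescence slope more negative than the mean of all samples by about 3 SD, 99.7% confidence; inactive = the rest.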

Experiments:
[1] = inhibitors of TNFa-induced NFkB p65 translocation, primary screen, imaging, HUVEC, MLSMR starter and 10KST1 sets (AID 438;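 active = inhibition above 20% together with a positive visual image hit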;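 also: compound added about 3h40 before a 20 min TNFalpha stimulation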;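 as to inhibition: signal is the nuclear over cytoplasmic p65 intensity ratio per well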); settings: HUVEC TNFa-induced p65 nuclear translocation; cell count: measured here: nuclei count (cytotoxicity indicator), at 2.08 µM; inhibition: at 2 µM, stronger effect = higher value, 0% TNFa-plus-vehicle, 100% no-TNFa wells
[2] = reduction of polyQ htt aggregates in cells – imaging, exon1htt(103Q)mCFP cells, high-content imaging, primary screen (AID 483;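 active = visual image review flags a hit and inhibition of aggregation exceeds 20%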;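 also: compound exposure lasted 3 days before fixation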;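 as to nuclei count: percent of the per-plate median nuclei count of sample wells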); settings: exon1htt(103Q)mCFP cell line, aggregate imaging, at 2 µM; inhibition of aggregation: stronger effect = higher value; nuclei count: measured here: cell count, toxicity
[3] = endothelial E-selectin expression blockers – imaging, HUVEC, immunofluorescence, MLSMR starter and 10KST1 sets, primary screen (AID 487;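 active = visually confirmed hit in the image check and inhibition above 20%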;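 as to inhibition: signal is fraction of cell area covered by stained E-selectin grains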;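 as to nuclei count: 100% = median nuclei count of all wells on the same plate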); settings: HUVEC TNFalpha-induced E-selectin immunofluorescence imaging, at 2 µM; inhibition: stronger effect = higher value; nuclei count: measured here: cell number, toxicity
[4] = target: Voltage-gated potassium channel subunit beta-2 (Rattus norvegicus) (UniProt P62483); experiment: inhibitors of rat Kvbeta2 reductase activity – biochemical, NADPH fluorescence, primary screen (AID 622;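 active = fluorescence slope higher than the sample average by over 3 SD, cut at about -0.22 in these data, passing the limit was not always enough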;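 also: slope of raw intensity against log time taken from 70 to 1610 s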); settings: recombinant KvBeta, 4-cyanobenzaldehyde reduction, at 10 µM, stronger effect = higher value
[5] = target: Voltage-gated potassium channel subunit beta-2 (Rattus norvegicus) (UniProt P62483); experiment: enhancers of rat Kvbeta2 NADPH turnover – biochemical, NADPH fluorescence, primary screen (AID 623); settings: Recombinant KvBeta, NADPH fluorescence decrease slope, 10 min; at 10 µM; stronger effect = lower value;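 also: fluorescence intensity change per second fitted from 20 to 320 s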
[6] = target: Alpha-2C adrenergic receptor (Homo sapiens) (UniProt P18825); experiment: compounds altering alpha2C-coupled GIRK flux – cell-based, HEK293 alpha2C/GIRK1/2, thallium flux, primary screen (AID 624;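 active = fluorescence slope after compound addition differing from the mean of all screened samples at 99.7% confidence, in either direction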;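 also: slope of fluorescence ratio to pre-addition baseline per second over 15 to 24 s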); settings: thallium flux BTC fluorescence, at 10 µM, actives lie on both sides
[7] = blockers of RIG-like receptor reporter activation – cell-based, Sendai virus stimulus, luciferase, 10K MLSCN set, TLR/RLR signaling modifier project, primary screen (AID 602276;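 active = inhibition at or above 50% at 10 µM; inactive = inhibition below 50%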;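 also: firefly luciferase from ISG56 promoter only with Renilla not read in this screen; 0% = Sendai virus plus DMSO and 100% = medium plus DMSO without virus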); settings: HEK293 RL24 IRF3 luciferase reporter, at 10 µM, stronger effect = higher value
[8] = TLR3 IRF3 reporter activation blockers – cell-based, poly I:C stimulus, luciferase, 10K MLSCN set, primary screen (AID 602277;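 active = inhibition of the reporter signal at or above 50%; inactive = inhibition below 50%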); settings: HEK293-TLR3 RL24 IRF3 luciferase reporter, at 10 µM, stronger effect = higher value

Sequence of Alpha-2C adrenergic receptor (Homo sapiens) (P18825 whole entry, looked up): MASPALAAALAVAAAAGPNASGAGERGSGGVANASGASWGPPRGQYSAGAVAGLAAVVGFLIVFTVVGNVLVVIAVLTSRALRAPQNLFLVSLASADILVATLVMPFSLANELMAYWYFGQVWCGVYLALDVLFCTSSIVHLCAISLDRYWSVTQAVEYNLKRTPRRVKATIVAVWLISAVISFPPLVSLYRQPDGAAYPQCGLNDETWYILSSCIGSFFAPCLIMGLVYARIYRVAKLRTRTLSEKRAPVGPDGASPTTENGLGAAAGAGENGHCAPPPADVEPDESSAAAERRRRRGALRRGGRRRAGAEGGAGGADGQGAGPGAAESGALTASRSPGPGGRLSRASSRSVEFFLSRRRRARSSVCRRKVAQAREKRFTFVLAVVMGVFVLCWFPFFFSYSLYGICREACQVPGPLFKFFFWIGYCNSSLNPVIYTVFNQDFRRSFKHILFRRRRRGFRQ
Sequence of Voltage-gated potassium channel subunit beta-2 (Rattus norvegicus) (P62483 whole entry, looked up): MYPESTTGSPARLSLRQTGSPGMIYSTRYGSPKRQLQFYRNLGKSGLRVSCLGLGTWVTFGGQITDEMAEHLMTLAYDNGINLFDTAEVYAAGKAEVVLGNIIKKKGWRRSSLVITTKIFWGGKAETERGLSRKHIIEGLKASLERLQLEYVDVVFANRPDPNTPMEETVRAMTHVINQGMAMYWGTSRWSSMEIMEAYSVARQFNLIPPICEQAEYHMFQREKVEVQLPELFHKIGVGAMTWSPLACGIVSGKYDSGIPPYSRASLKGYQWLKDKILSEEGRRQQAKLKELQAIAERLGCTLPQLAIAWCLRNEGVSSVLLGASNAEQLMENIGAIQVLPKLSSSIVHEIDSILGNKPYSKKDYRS

Structure (SMILES)	cell count [1]	inhibition [1]	inhibition of aggregation [2]	nuclei count [2] [%]	inhibition [3]	nuclei count [3] [%]	fluorescence slope [4]	NADPH fluorescence slope [5]	slope [6]	inhibition [7]	inhibition [8]
O=S(=O)(NCC(c1cccnc1)N1CCN(c2ccccc2)CC1)c1cc(F)ccc1F (stereo unspecified)	524	-6.2% (inactive)	9% (inactive)	51.3	-75.8% (inactive)	115	-0.508 (inactive)	5.2e-05 (inactive)	0.00657 (inactive)	21.7% (inactive)	20.8% (inactive)
Cc1cc(C(=O)CN2C(=O)c3ccccc3C2=O)c(C)n1Cc1cccs1	522	-14.8% (inactive)	-1% (inactive)	112	-3.3% (inactive)	161	-0.517 (inactive)	-0.000116 (inactive)	0.00475 (inactive)	14.6% (inactive)	52.1% (active)
CCn1cc(S(=O)(=O)CC(=O)Nc2ccc(OC)cc2)c2ccccc21	624	-2.4% (inactive)	7% (inactive)	82.1	-16.8% (inactive)	115	-0.528 (inactive)	-4.7e-05 (inactive)	0.00751 (inactive)	7.03% (inactive)	16.6% (inactive)
FC(F)(F)c1cc(-c2ccccc2)nc(N2CCCCC2)n1	286	3.3% (inactive)	3.7% (inactive)	100	-8.9% (inactive)	105	-0.578 (inactive)	-3.3e-05 (inactive)	0.00434 (inactive)	12.9% (inactive)	12.8% (inactive)
Cc1c2cnn(CC(=O)N3CCN(c4ncccn4)CC3)c(=O)c2c(C)n1Cc1ccc(F)cc1	405	-9.2% (inactive)	4.7% (inactive)	99.5	-130% (inactive)	118	-0.371 (inactive)	-3.3e-05 (inactive)	0.00444 (inactive)	-14.2% (inactive)	-8.56% (inactive)
Cn1cc(Cl)c(C(=O)NC2CCCC2)n1	452	-8.5% (inactive)	26.8% (inactive)	64.4	-25.2% (inactive)	104	-0.594 (inactive)	-3.1e-05 (inactive)	0.00694 (inactive)	-2.09% (inactive)	4.05% (inactive)
CCc1nn2c(=O)cc(CSc3nc4sc5c(c4c(=O)n3C)CCCC5)nc2s1	536	-14.1% (inactive)	-13.9% (inactive)	118	38% (inactive)	65.2	-0.598 (inactive)	4.1e-05 (inactive)	0.00602 (inactive)	-3.07% (inactive)	-3.25% (inactive)
COc1ccc(S(=O)(=O)CCC(=O)O)cc1	756	-2.2% (inactive)	25.4% (inactive)	126	-47.5% (inactive)	107	-0.603 (inactive)	1.2e-05 (inactive)	0.00748 (inactive)	17% (inactive)	21.8% (inactive)
CCOc1ccccc1NC(=O)CC1Nc2cc(C)c(C)cc2NC1=O (stereo unspecified)	374	1.8% (inactive)	23.2% (inactive)	94.4	-48.5% (inactive)	105	-0.265 (inactive)	-1.1e-05 (inactive)	0.00531 (inactive)	14.6% (inactive)	26% (inactive)
CC(=O)C1=C(C)NC(SCSc2ccccc2)=C(C#N)C1c1cccnc1 (stereo unspecified)	472	-0.5% (inactive)	-6.8% (inactive)	87.9	-33% (inactive)	121	-0.475 (inactive)	-3e-05 (inactive)	0.00661 (inactive)	1.86% (inactive)	0.63% (inactive)
CC(C)c1nnc(NC(=O)CCC(=O)NCc2ccc3c(c2)OCO3)s1	571	11.2% (inactive)	-5.1% (inactive)	95.8	21.4% (inactive)	97.3	-0.404 (inactive)	-4.6e-05 (inactive)	0.00581 (inactive)	14.1% (inactive)	13.8% (inactive)
O=C(Cn1c(=O)n(CC2CCCO2)c(=O)c2ccccc21)c1ccccc1 (stereo unspecified)	361	4.4% (inactive)	1.4% (inactive)	103	4.5% (inactive)	111	-0.51 (inactive)	-3.9e-05 (inactive)	0.00589 (inactive)	10.8% (inactive)	16.3% (inactive)
COc1ccc(NC(=O)CSc2nnc(Cc3cccn3C)n2-c2ccc(F)cc2)cc1OC	541	-1.3% (inactive)	-0.2% (inactive)	92.7	-59.2% (inactive)	118	-0.588 (inactive)	-2.4e-05 (inactive)	0.00584 (inactive)	12.2% (inactive)	27.1% (inactive)
N#Cc1cnc(SCCc2ccccc2)nc1N	630	-13.1% (inactive)	-5.2% (inactive)	93.9	-14.8% (inactive)	108	-0.291 (inactive)	-5.5e-05 (inactive)	0.00492 (inactive)	-34% (inactive)	-61.8% (inactive)
CCC(C)c1ccc(NC(=O)c2cccnc2)cc1 (stereo unspecified)	393	18% (inactive)	2.8% (inactive)	113	-48.5% (inactive)	130	-0.395 (inactive)	3e-05 (inactive)	0.00669 (inactive)	-47.8% (inactive)	-142% (inactive)
CSc1oc(-c2ccccc2)nc1S(=O)(=O)c1ccc(F)cc1	417	8.3% (inactive)	1% (inactive)	101	-45.5% (inactive)	107	-0.481 (inactive)	-3.1e-05 (inactive)	0.00494 (inactive)	16.4% (inactive)	22.3% (inactive)
COC(=O)C1CCN(C(=O)NC(C)(C)C)CC1	307	-4.5% (inactive)	14.5% (inactive)	82.1	-37.4% (inactive)	99.6	-0.618 (inactive)	-4.3e-05 (inactive)	0.00637 (inactive)	5.02% (inactive)	14.9% (inactive)
CCCn1cc(SCC(N)=O)c2ccccc21	743	-8% (inactive)	-1.3% (inactive)	107	-33.9% (inactive)	113	-0.382 (inactive)	-6.4e-06 (inactive)	0.00614 (inactive)	13.5% (inactive)	27.7% (inactive)
Cc1[nH]c2ccccc2c1Cc1nnc(SCC(=O)NCc2ccco2)o1	428	-7.7% (inactive)	12.9% (inactive)	83.4	-24.9% (inactive)	87	-0.436 (inactive)	1.9e-05 (inactive)	0.0061 (inactive)	-11.7% (inactive)	-28.3% (inactive)
CCOc1ccc(-c2nc(C#N)c(NCc3ccc4c(c3)OCO4)o2)cc1	801	1.8% (inactive)	-13.1% (inactive)	93.8	-56.3% (inactive)	120	-0.581 (inactive)	-4.4e-05 (inactive)	0.00619 (inactive)	-4.94% (inactive)	-18.3% (inactive)
C/C(=N\O)C(=O)NCc1ccccn1	290	0.5% (inactive)	4.5% (inactive)	108	-55.3% (inactive)	104	-0.431 (inactive)	1.8e-05 (inactive)	0.00348 (inactive)	-4.43% (inactive)	-25.9% (inactive)
Cc1ccc(C2=Nc3ccccc3NC(C)(c3ccc(C)o3)C2)o1 (stereo unspecified)	696	1.6% (inactive)	-18.4% (inactive)	100	-39.9% (inactive)	100	-0.54 (inactive)	1.2e-05 (inactive)	0.00401 (inactive)	-47.1% (inactive)	-67.9% (inactive)
Cc1cc(C)nc(SCC(=O)Nc2ccc(S(=O)(=O)Nc3nccs3)cc2)n1	312	9% (inactive)	5.3% (inactive)	97.6	-21.2% (inactive)	116	-0.383 (inactive)	-5.8e-05 (inactive)	0.00544 (inactive)	10% (inactive)	32.8% (inactive)
O=C(NCC1COc2ccccc2O1)C1CCCN(S(=O)(=O)c2cnc[nH]2)C1 (stereo unspecified)	617	7.3% (inactive)	-15.6% (inactive)	100	-63.3% (inactive)	124	-0.501 (inactive)	-2e-05 (inactive)	0.00703 (inactive)	4.57% (inactive)	24.5% (inactive)
CC(C)C[C@H](NC(=O)Nc1cccc(C(F)(F)F)c1)C(=O)O	393	-9.8% (inactive)	9.1% (inactive)	70.6	-25.5% (inactive)	97.8	-0.493 (inactive)	4.1e-05 (inactive)	0.00499 (inactive)	-1.3% (inactive)	6.75% (inactive)
CC(CCC(=O)Nc1nncs1)C(=O)O (stereo unspecified)	527	-0.8% (inactive)	1.4% (inactive)	97	-52.1% (inactive)	123	-0.535 (inactive)	-5.2e-05 (inactive)	0.00611 (inactive)	9.72% (inactive)	20.3% (inactive)
